Bioassay records deposited in PubChem by The Scripps Research Institute Molecular Screening Center.
An excerpt weighted towards active compounds, which were near 4.8% of everything screened.
DAX1 inh-1: blocks DAX1 repression of SF-1 activated StAR promoter | HEK293T StAR-luciferase reporter, SF-1/DAX-1 repression relief | inhibition, % at 6.8 µM | actives 1.1% (n = 370,000) | AID 652010;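 active = inhibition above the mean over all tested compounds plus 3 SD, cut at about 3.6% in these data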;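 also: higher inhibition means more luminescence from relief of DAX-1 repression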
DAX1 inh-2: inhibits human nuclear receptor DAX1 | actives 0.99% (n = 340,000) | inhibition, % at 6.75 µM | P51843 | HEK293 Gal4-DAX1 luciferase reporter, luminescence | AID 504766;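 active = inhibition above the mean over all tested compounds plus 3 SD, cut at about 4.2% in these data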;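 also: inhibition shows as a rise in luminescence from relieved DAX1 repression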
Target sequence (P51843 207-470 limits assumed): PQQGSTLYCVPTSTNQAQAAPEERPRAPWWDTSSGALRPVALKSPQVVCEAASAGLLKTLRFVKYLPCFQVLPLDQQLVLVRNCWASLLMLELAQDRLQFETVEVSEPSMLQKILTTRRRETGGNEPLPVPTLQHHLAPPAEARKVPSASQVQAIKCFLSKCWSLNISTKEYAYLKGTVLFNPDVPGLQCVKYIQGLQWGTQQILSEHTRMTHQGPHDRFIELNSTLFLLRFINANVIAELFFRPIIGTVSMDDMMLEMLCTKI
ssDAF12 agonist: S. stercoralis DAF-12 activation, primary screen; HEK293 ssDAF-12/GRIP1 lit1-tk-luc reporter, luminescence; % of 3 µM dafachronic acid response; activation, % at 6.8 µM; actives 1% (n = 370,000);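 active = activation above the mean over all tested compounds plus 3 SD, cut at about 0.9% in these data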
SMARCA2 act: SMARCA2 function activation, primary screen. activation, % at 9.1 µM. actives 1% (n = 370,000). AID 652017. MG213 cells, MMTV-luciferase reporter, dexamethasone, overnight; in the data active = activation above about 7.8%
hcDAF12 agonist: activators of H. contortus DAF-12 nuclear receptor; activation, % at 6.8 µM; HEK293 hcDAF-12 lit1-tk-luc reporter, luminescence; 0% DMSO, 100% Δ7-dafachronic acid; actives 1.4% (n = 370,000);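 active = activation above the mean of all tested compounds plus 3 SD, cut at about 5.5% in these data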
hgDAF12 agonist: hgDAF-12 agonism, primary luciferase screen; HEK293 GAL4-hgDAF12 UAS-luciferase reporter, agonist luminescence; normalized to butyrate control; activation, % at 6.8 µM; actives 1.8% (n = 370,000); AID 687014;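 active = activation above a cutoff set at the mean of all screened compounds plus 3 SD, cut at about 10% in these data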
Of the large screens only hits and unclear results are named; the others gave an inactive call.

O=C(CNC(=O)N1CC(=O)Nc2ccccc21)NCc1ccc(F)cc1	none
CS(=O)(=O)c1ccc(Nc2nc(C(N)Cc3ccc(Cl)cc3)cs2)cc1 (stereo not given)	none (no result: DAX1 inh-2)
COC(=O)[C@]12C[C@H](CC(=O)N3CCC(c4ccccc4)CC3)C(=O)N(Cc3cccc4ccccc34)C1=C[C@H](COCc1ccccc1)O[C@@H]2C	none (no result: DAX1 inh-2)
O=C(NCc1cccnc1)c1ccc2c(c1)N(Cc1ccccc1)CCS2	DAX1 inh-2 6.0
O=C(COc1ccc(Cl)cc1Cl)Nc1ccc(C(=O)Nc2ccccc2C(=O)O)cc1	DAX1 inh-1 4.3
Cc1ccccc1OCC(=O)OCC(=O)NCc1ccc2c(c1)OCO2	ssDAF12 agonist 1.2
O=C(CN1C(=O)CCC1=O)Nc1nc(-c2ccccn2)cs1	none
CC(C)CN(C(=O)COC(=O)CCc1nc2ccccc2s1)c1c(N)n(Cc2ccccc2)c(=O)[nH]c1=O	DAX1 inh-1 3.7
C/C(=N\Nc1nc2ccccc2[nH]1)c1ccc2c(c1)OCO2	none
Cc1ccc(Nc2nnc(SCC(=O)Nc3cccc(S(=O)(=O)NC4=NCCCCC4)c3)s2)cc1	none
CC(C)NC(=S)NC(=O)c1ccc(Cl)cc1Cl	hcDAF12 agonist 5.7
COc1cc2c(cc1NC(=O)CSc1nnc(-c3ccccc3F)n1-c1ccc(C)cc1)oc1ccccc12	none (no result: DAX1 inh-2)
CCNC(=O)Nc1ccc(-n2nc(C)c(C(=O)OCC)c2C)nc1	DAX1 inh-2 4.8
Cc1ccc2nc(-c3ccco3)c(Cc3ccccc3C(F)(F)F)n2c1	none (no result: DAX1 inh-2)
CCCC(=O)Nc1ccc2c(c1)C(=O)N(C)[C@H]1CC[C@@H](CC(=O)OC)O[C@@H]1CO2	none (no result: DAX1 inh-2)
COC(=O)N(C)C[C@H]1OCc2cn(nn2)CCCC(=O)N([C@H](C)CO)C[C@@H]1C	none (no result: DAX1 inh-2)
COc1cc(NC(=O)c2ccccc2)c(OC)cc1NC(=O)CSc1[nH]c(=O)cc(C)c1C#N	DAX1 inh-2 4.4
Cc1cccc(S(=O)(=O)NNC(=O)c2cc(-c3ccc(F)cc3)nc3ccccc23)c1	DAX1 inh-2 4.3
C[C@H](O)[C@@H]1C(=O)N2CCc3c([nH]c4c(-c5ccccc5)cccc34)[C@@H]2C[C@@H]1N(C)C(=S)Nc1ccc(C#N)cc1	none (no result: DAX1 inh-2)
O=C(O)Cc1nn(Cc2ccc(Cl)cc2)c(=O)c2ccccc12	DAX1 inh-2 9.0
O=C(Nc1ccccc1[N+](=O)[O-])C1COc2ccccc2O1 (stereo not given)	DAX1 inh-2 8.7
CCOC(=O)CC[C@@]1(C(=O)OCC)C[C@@H](CC(=O)N2CCCC2)C(=O)N2CCCC=C21	none (no result: DAX1 inh-2)
COC(CNC(=O)[C@H](Cc1ccccc1)NCC(=O)NC1CCCCC1)OC	none (no result: DAX1 inh-1, DAX1 inh-2, SMARCA2 act)
CCOC(=O)Cn1cc(CN2C(C(=O)OC)CN(C3CCCC3)CCS2(=O)=O)nn1 (stereo not given)	none (no result: DAX1 inh-2)
CCCCc1nc2cc(C(=O)N3CCC[C@H]3CO)ccc2o1	none
CCCOc1ccc(NC(=O)C2CC(=O)N/C(=N/N=C(C)/C=C/c3ccc(N(C)C)cc3)S2)cc1 (stereo not given)	SMARCA2 act 9.3
CN(C)[C@@H]1CCN(c2cccc3c2S(=O)(=O)N(C2CC2)CCCO3)C1	none (no result: DAX1 inh-2)
O[C@H](COc1cccc(F)c1)CN1CCC(C(O)(c2ccccc2)c2ccccc2)CC1	none (no result: DAX1 inh-2)
CCOc1cc(/C=C(\C#N)c2nc3ccccc3[nH]2)ccc1OC(C)C(=O)O (stereo not given)	none
CC(C)CN1C(=O)[C@@]2(CC(=O)N(C)C2c2ccccc2)c2cc(-n3cc(-c4ccccc4)nn3)ccc21 (stereo not given in full)	none (no result: DAX1 inh-2)
CCc1ccc(NC(=O)c2[nH]c(C)c(C(C)=O)c2C)cc1	hgDAF12 agonist 13
CCN(C(=O)Cc1c(C(=O)O)[nH]c2ccccc12)c1cc(OC)ccc1OC	DAX1 inh-2 4.8
CCCCOCCCNC(=O)C[C@H]1C[C@@]2(C(=O)OC)C(=C[C@H](C(C)C)O[C@@H]2C2CC2)N(Cc2cccc3ccccc23)C1=O	none (no result: DAX1 inh-2)
CC1(C)C2CC=C(/C=N/NC(=S)Nc3cccnc3)C1C2 (stereo not given)	ssDAF12 agonist 1.0
O=C(CSc1nnc(NC(=O)c2ccccc2Cl)s1)NC1CC1	hcDAF12 agonist 5.6
Cc1ccc(O)c(C(=O)CC(=O)c2ccc(C(C)(C)C)cc2)c1	hgDAF12 agonist 11
C[C@@H](NC(=O)[C@@H]1Cc2ccccc2CN1)C(=O)Nc1ccc2c(c1)OCO2	DAX1 inh-2 5.2
O=C(c1cccc([N+](=O)[O-])c1)c1cc2ccccc2o1	none
COc1ccc(C(=O)N/N=C/c2ccccn2)cc1OC	none
CC(=O)Nc1ccc(S(=O)(=O)NCC2CCN(C(=O)C(=O)c3cccs3)CC2)cc1	none (no result: DAX1 inh-2)
COc1cccc2c1C(=O)c1ccc3ccccc3c1C2=O	none (no result: DAX1 inh-1, ssDAF12 agonist, SMARCA2 act, hcDAF12 agonist, hgDAF12 agonist)
Cc1ccc(Nc2nc(CSc3nnc(-c4ccc(F)cc4)n3C)cs2)cc1	hgDAF12 agonist 11
CCCCCCCCN1C(=O)[C@@H](CC(=O)N2CCSCC2)C[C@@]2(C(=O)OC)C1=C[C@H](C(C)(C)C)O[C@@H]2C	none (no result: DAX1 inh-2)
O=C(Nc1ccc(F)cc1)N1CCc2ccccc2C1	hgDAF12 agonist 11.1
C/C(=C\C(=O)c1cccnc1)Nc1ccc(O)cc1	none
CN(c1ccc(NC(=O)CCc2c[nH]c3ccccc23)cc1)c1ccccn1	none (no result: DAX1 inh-2)
C[C@@H]1CN([C@@H](C)CO)C(=O)CCCn2nncc2CO[C@@H]1CN(C)C(=O)NC1CCCCC1	none
Cc1cccc(NC(=O)CSc2nnc(-c3ccncc3)n2C)c1	hgDAF12 agonist 12.2
CCCCc1nc2cc(C(=O)NCc3cc(C)n(C)n3)ccc2o1	hcDAF12 agonist 6.2
O=C(OCC#CCSc1nnc(-c2cccc3ccccc23)o1)c1ccsc1	hgDAF12 agonist 11 (no result: DAX1 inh-1, DAX1 inh-2, SMARCA2 act)
C[C@@H]1CN([C@@H](C)CO)C(=O)CCCn2cc(nn2)CO[C@H]1CN(C)C(=O)Nc1ccc2c(c1)OCCO2	none (no result: DAX1 inh-2)
COC(=O)c1cc(-c2ccc(Cl)s2)c(=O)n2c1CCC2	hcDAF12 agonist 6.5 (no result: DAX1 inh-2)
CCOC(=O)CC[C@H]1CC[C@]2(CCCN(C(=O)c3cccnc3)C2)O1	none (no result: DAX1 inh-2)
O=C(NCCC1=CCCCC1)C1CCN(S(=O)(=O)c2ccccc2[N+](=O)[O-])CC1	none (no result: DAX1 inh-2)
O=C(CN1CCCCC1CO)c1ccc(OC(F)F)cc1 (stereo not given)	DAX1 inh-2 4.5
Cc1ccc(CNC2CCC23CCC(c2ccccc2)CC3)o1 (stereo not given)	none (no result: DAX1 inh-1, DAX1 inh-2, SMARCA2 act)
C[C@]1(C(=O)NCCN2CCOCC2)C=C[C@@H](Cc2ccccc2)N1C(=O)c1ccccc1	none
COc1ccc(-n2c(SCC(=O)Nc3ccccc3-c3ccccc3)nnc2-c2ccccc2)cc1	none (no result: DAX1 inh-2)
Oc1ccccc1CNc1ccc(Br)cn1	hgDAF12 agonist 12
C#CCNC(=O)C[C@H]1C[C@@]2(C(=O)OC)C(=C[C@H](COCc3ccccc3)O[C@@H]2C)N(Cc2cccc3ccccc23)C1=O	none (no result: DAX1 inh-2)
Cc1cccc2sc(NC(=O)CCn3cccc3)nc12	hgDAF12 agonist 12
